Common to all, as to assay: NCI-60 one-dose screen, 48 h (100 = growth as untreated, 0 = no growth, -100 = all killed)
Common to all, as to details: 10 µM unless noted

The subject of experiment [1] is SK-MEL-2 melanoma.
Experiment [2] has as its system EKVX NSCLC.
Experiment [3] deals with SN12C renal.
Experiment [4] deals with UO-31 renal.
Experiment [5] has as its system TK-10 renal.
In experiment [6] the test system is ACHN renal.
Experiment [7] relates to CAKI-1 renal.
The test system of experiment [8] is A498 renal.
Experiment [9] relates to CCRF-CEM leukemia.
Experiment [10] relates to MOLT-4 leukemia.

About 83,000 compounds went through this panel and 20% of them were active in at least one assay; those are over-represented in the sample as a whole.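 Single-concentration screen, 48 h exposure, 96-well plates. Endpoint: percent growth. Below 10 = active.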 Values without a mark were called inactive. Calls of active or inactive are those of the source.

These results are taken from PubChem BioAssay (NCI).

As to `CCOC(=O)c1c(NC(=O)CSc2n[nH]c3nc4ccccc4n23)sc(CC)c1C`, the growth in experiment [1] was 80.6%; in experiment [2] it was 91.9%; in experiment [3], 100%; in experiment [4], 73.4%; in [5], 130%; in [6], 96.8%. For the same compound, the growth was 108% in experiment [7], 106% in [8], 121% in experiment [9] and 79.6% in experiment [10].
Take `O=C(Cn1cc(CN2C(=O)c3ccccc3S2(=O)=O)nn1)Nc1cccc(Cl)c1`: the growth is 96.7% in experiment [1]; 103% in experiment [2]; 110% in [3]; 101% in experiment [4]; 103% in experiment [5]; 102% in experiment [6]. The growth is 98.5% in [7], 110% in experiment [8], 104% in [9] and 107% in experiment [10].
As to `COc1ccc(Cc2nnc(Nc3nc4ccccc4s3)s2)cc1`, the growth was 107% in experiment [1]; 96.1% in [2]; 94.2% in experiment [3]; 81.2% in [4]; 103% in experiment [5]; 97.2% in experiment [6]. For the same compound, the growth in experiment [7] was 96.1%; in experiment [8] it was 97.8%; in experiment [9] it was 97.7%; in experiment [10], 105%.
In the case of `N=C(N)SCc1cccc2c(CSC(=N)N)cccc12`, the growth in [1] was 106%; in [2], 107%; in experiment [3], 94%; in experiment [4], 84.9%; in [5] it was 106%; in experiment [6] it was 108%. The growth in experiment [7] was 94.4%; in experiment [8] it was 87.2%; in [9], 119%; in experiment [10], 119%.
Consider `CC1(C)CC[C@]2(C(=O)O)CC[C@]3(C)C(=CC[C@@H]4[C@@]5(C)C[C@@H](Cc6cn([C@@H]7O[C@H](CO)[C@@H](O)[C@H](O)[C@H]7O)nn6)[C@H](O)C(C)(C)[C@@H]5CC[C@]43C)[C@@H]2C1`, for which the growth in experiment [1] is 113%; in [2], 99.4%; in experiment [3], 99.7%; in experiment [4], 96.3%; in experiment [5] it was 93.6%; in [6] it was 100%. In addition, the growth was 98.3% in experiment [7], 98.8% in experiment [8], 96.4% in experiment [9] and 83.4% in experiment [10].
Consider `COc1ccc2[nH]cc(-c3nc(-c4cn(C)c5ccncc45)cs3)c2c1`, for which the growth is 93% in experiment [1]; -14.1% (active) in experiment [2]; 96.2% in experiment [3]; 77.6% in experiment [4]; 78.6% in experiment [5]; 83.9% in [6]. The growth in experiment [7] was 67.2%; in experiment [8], 89.1%; in [9], -20.3% (active); in [10], 63%.
On to `CC1(C)CC[C@]2(C(=O)N3CCOCC3)CC[C@]3(C)C(=CC[C@@H]4[C@@]5(C)C/C(=C/c6ccncc6)C(=O)C(C)(C)[C@@H]5CC[C@]43C)[C@@H]2C1`, for which the growth in experiment [1] was -6.74% (active); in experiment [2] it was 14.5%; in experiment [3], 18%; in [4] it was 11%; in experiment [5], 35.9%; in [6], 15.6%. For the same compound, the growth in [7] was 16.7%; in [8], -20.3% (active); in experiment [9], -6.27% (active); in experiment [10] it was -16.9% (active).
As to `COc1ccc(/C=C/C(=O)c2ccc(Nc3nc(Nc4ccc(F)cc4)nc(Nc4ccc(Cl)cc4)n3)cc2)cc1`, the growth in experiment [1] is 55.1%; in experiment [2] it was 86.2%; in experiment [3] it was 112%; in experiment [4] it was 75.6%; in experiment [5] it was 137%; in experiment [6], 106%. Also, the growth in experiment [7] was 86.5%; in experiment [8] it was 118%; in [9], 8.9% (active); in experiment [10], 22.3%.
Turning to `CN1CCN(CCCOC(=O)c2c3c(n4ccccc24)C(=O)c2ncccc2C3=O)CC1`, the growth in [1] was -52.7% (active); in experiment [2] it was 37.7%; in [3], -66.3% (active); in experiment [4], -80.9% (active); in experiment [5], 3.81% (active); in experiment [6] it was -53.6% (active). Moreover, the growth in experiment [7] is 0.119% (active); in experiment [8] it was 38.3%; in experiment [9], -16.3% (active); in experiment [10], -2.53% (active).
In the case of `C#CCOc1cccc(-c2ncc3cc(NC(=O)CCl)ccc3n2)c1`, the growth in experiment [1] is 22.7%; in [2], -1.1% (active); in [3], -42.5% (active); in experiment [4], 50.9%; in experiment [5], 78.9%; in experiment [6] it was -87.2% (active). Also, the growth in experiment [7] was -27.3% (active); in experiment [8], 88.1%; in [9] it was -16.8% (active); in experiment [10], 0.493% (active).
For `CCOC(=O)c1c(NC(=O)c2ccc(OC)cc2)sc2c(CN(C)C)c(O)ccc12`, the growth in [1] is 105%; in experiment [2], 95.9%; in experiment [3] it was 77.5%; in experiment [4], 88.8%; in experiment [5], 94.4%; in experiment [6], 6.26% (active). Further, the growth in experiment [7] was 72.3%; in experiment [8], 68.9%; in experiment [9], 56.6%; in experiment [10], 61.2%.
Take `O=C1NC(=C(Cl)Cl)/C(=N/S(=O)(=O)N2CCCCC2)N1`: the growth was 40.7% in [1]; -23.9% (active) in experiment [2]; 23.5% in [3]; 39.7% in [4]; 13.9% in experiment [5]; 26.8% in [6]. Also, the growth in [7] is 46%; in experiment [8], 132%; in [9], -63.3% (active); in [10], -48.7% (active).
On to `O=C1C(Cl)=C(NCCN2CCOCC2)C(=O)c2ncccc21`, for which the growth in experiment [1] was -23.8% (active); in experiment [2], -78.9% (active); in experiment [3], -69.2% (active); in experiment [4] it was -75.7% (active); in [5], 28.3%; in experiment [6], -42.5% (active). For the same compound, the growth in [7] was 88.5%; in experiment [8] it was 74.2%; in experiment [9] it was 5.23% (active); in [10], 8.73% (active).
With `COc1cc(-c2nc(SCCC(C)C)nc(N3CCOCC3)c2C#N)cc(OC)c1OC`, the growth in [1] is 116%; in experiment [2], 100%; in experiment [3], 54.9%; in [4] it was 73.9%; in [5] it was 46.5%; in experiment [6], 101%. Further, the growth is 76.2% in [7], 108% in experiment [8], 78.8% in experiment [9] and 89.2% in experiment [10].
Turning to `COc1ccc(NC(=O)c2cccc(C3CCc4c(cc(OC)c(OC)c4OC)O3)c2)cc1` (stereo not given), the growth in experiment [1] is 9.28% (active); in experiment [2] it was 47%; in experiment [3], 31.4%; in [4], 28.8%; in experiment [5] it was 43.7%; in experiment [6], 41.1%. The growth in experiment [7] was 44.6%; in [8], -8.67% (active); in [9] it was -1.05% (active); in [10], 9.23% (active).
As to `O=C(/C=C/c1ccc(Br)cc1)c1ccc(-n2cc(CN3CCN(c4cc5c(cc4F)c(=O)c(C(=O)O)cn5C4CC4)CC3)nn2)cc1`, the growth in experiment [1] was 97.2%; in experiment [2], 90.7%; in experiment [3], 44.9%; in experiment [4], 65.7%; in experiment [5] it was 91.4%; in experiment [6] it was 93.7%. The growth in experiment [7] is 64.4%; in experiment [8], 57.4%; in experiment [9] it was 56.3%; in [10], 67.7%.
As to `CNC(=O)c1cc(Oc2ccc3nc(NC(=O)Nc4ccc(Cl)c(Cl)c4)sc3c2)ccn1`, the growth in [1] is 80.8%; in experiment [2] it was 8.47% (active); in [3] it was 57.3%; in [4], 39.9%; in experiment [5] it was 66.3%; in [6], 70%. The growth in experiment [7] was 103%; in [8] it was 93.6%; in [9], 42.5%; in [10], 66.2%.
On to `CC1=CCC[C@@H]2C1(C)CC[C@H](C)[C@@]2(C)CC1=CC(=O)C(SC(C)(C)C)=CC1=O` (stereo not given in full), for which the growth in experiment [1] was 97.3%; in experiment [2] it was 70.7%; in [3], 86.8%; in experiment [4], 66.2%; in [5] it was 98.8%; in [6], 77.5%. Moreover, the growth in experiment [7] is 78.4%; in experiment [8], 88.6%; in experiment [9], -23.5% (active); in experiment [10] it was 36%.
Take `N#Cc1c(-c2ccccc2)nc2c(c(-c3ccccc3)nn2-c2ccccc2)c1-c1ccc(N2CCOCC2)cc1`: the growth in experiment [1] was 102%; in experiment [2] it was 103%; in experiment [3] it was 93.4%; in experiment [4], 70.3%; in experiment [5], 101%; in experiment [6] it was 103%. In addition, the growth was 81.8% in [7], 95.1% in [8], 64.6% in [9] and 62.7% in experiment [10].
With `CNCc1cccc2c1OCCOCCN(C)C(=O)CN(C)S(=O)(=O)c1ccc(cc1)-c1cnc(N)c(n1)C(=O)N2`, the growth in experiment [1] was 4.91% (active); in [2], 41.8%; in [3], 20.7%; in experiment [4], 101%; in [5], 11.5%; in [6] it was -2.97% (active). Besides, the growth in experiment [7] is 27.2%; in [8], 70.3%; in experiment [9], -18.4% (active); in experiment [10], -1.69% (active).
Turning to `Cc1cc(N2CCN(C)CC2)nc(NCc2cc(Nc3ccnc4cc(Cl)ccc34)ccc2F)n1`, the growth in [1] was -67.8% (active); in [2], 27.4%; in [3], -20.8% (active); in experiment [4] it was -27.1% (active); in experiment [5], -29.5% (active); in [6], -10.6% (active). Besides, the growth is 12.9% in experiment [7], -40.7% (active) in [8], -4.6% (active) in experiment [9] and 10.2% in experiment [10].
For `CN1CCN(CCCOc2ccc3ncnc(Nc4ccc(Oc5cccc(F)c5)c(Cl)c4)c3c2)CC1`, the growth in experiment [1] is -8.81% (active); in experiment [2], 29.6%; in experiment [3], 49.4%; in experiment [4], 34.2%; in [5], 37%; in [6] it was -11.3% (active). Also, the growth was 5.24% (active) in [7], 33.2% in experiment [8], -6.61% (active) in experiment [9] and -3.25% (active) in experiment [10].
For the compound `CCCCCCCCn1ccc2cc(NC(=O)Cn3cc(CN4CCC(C)CC4)nn3)ccc21`, the growth was 50.3% in experiment [1]; 79% in experiment [2]; 33.5% in experiment [3]; -87.7% (active) in experiment [4]; 80.7% in experiment [5]; 55.1% in experiment [6]. Also, the growth in [7] was 11.3%; in experiment [8], 87.6%; in [9], -12% (active); in [10], 3.1% (active).
Regarding `Nc1n[nH]c2ccc([C@@H]3Nc4cc5[nH]ncc5cc4[C@H]4C5CCC(C5)[C@@H]34)cc12` (stereo not given in full), the growth is 65.2% in [1]; 35.2% in [2]; 36.4% in [3]; 40.2% in experiment [4]; 62.4% in experiment [5]; 32.1% in experiment [6]. The growth was 34.5% in [7], -15.7% (active) in experiment [8], 11.2% in [9] and 22.5% in experiment [10].
